# Pin1 inhibitor = blocks the human prolyl isomerase Pin1; 390,000 tested, 0.009% active; Potency, µM (series often up to 115 µM), for the others: at the highest dose activity, negative = inhibition, usual class: inhibitors; AID 504891; Q13526; Pin1 FP peptide displacement, HiFluor488, 10 min; active = well fitted inhibition curve with a large enough effect in the polarisation, with a control signal flat, not every such curve was filed as active; inconclusive = small, poorly fitted or top-dose-only effect, or effect the other way, or a change in a side signal; inactive = no such curve, though single readings can be large or run the other way; the % refers to the polarisation; note: % is set by controls: 0 for no effect and ±100 for the full control effect
# Target sequence (Q13526 whole entry, looked up): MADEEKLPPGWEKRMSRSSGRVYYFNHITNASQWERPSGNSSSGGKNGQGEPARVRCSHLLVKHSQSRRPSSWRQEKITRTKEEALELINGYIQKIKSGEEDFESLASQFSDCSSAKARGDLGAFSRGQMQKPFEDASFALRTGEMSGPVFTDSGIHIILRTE
# Nrf2 ARE act = activators of Nrf2 (ARE) signaling; Potency, µM (highest dose often 46.1 µM), for inactives: at the top dose activation, actives largely listed as activators; 410,000 tested, 0.31% active; AREc32 ARE-luciferase reporter (MCF7-derived line), luminescence, 24 h; note: % of control where 0% means no effect; nearly all actives have a fitted effect of over 65% in size
#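 ARE activation measured as luciferase luminescence (Steady-Glo, 30 min RT) in AREc32_Fluc cells after 24 hr compound exposure at 37 deg C, 5% CO2; cells seeded overnight at 1000/well in OPTI-MEM, 5% FBS.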
# A549 tox = A549 cytotoxicity, counter-screen for Nrf2 inhibitors; 390,000 tested, 0.16% active; A549 ARE-Fluc cells, CellTiter-Fluor viability, 18-24 h; AID 504648; Potency, µM (highest dose often 46 µM), for inactives: at the top dose activity change, negative = cytotoxicity, actives largely listed as inhibitors; note: % is set by controls: 0 for no effect and ±100 for the full control effect
#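 A549 ARE-Fluc cells in 5% FBS OPTI-MEM, 5000 cells/well, rested 2 h then exposed to compounds in concentration-response for 18-24 h at 37 °C. Viability by CellTiter-Fluor fluorescence (Ex 405/Em 525) after 30 min; luciferase luminescence (BugLite, 15 min, RT) read afterwards.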
# Nrf2 inh = Nrf2 pathway inhibition. AID 504444. A549 ARE-Fluc reporter, luciferase luminescence, 18-24 h. 360,000 tested, 2.1% active. Potency, µM (top dose mostly 46 µM), for inactives: top-dose activity change, negative = inhibition, most hits filed as inhibitors; note: % is set by controls: 0 for no effect and ±100 for the full control effect; nearly all actives have a fitted effect of over 60% in size
#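 In this cell-based qHTS, ARE-driven firefly luciferase in A549 cells reports Nrf2 activity; the luminescent signal after BugLite lysis is the measured value, with a prior CellTiter-Fluor read for cell health.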
# * hit, by the source's call; ? = inconclusive; · = no result given; [ ] = dose if it differs, or a comment. Sampled rows, rich in hits. Any-hit rate of the full collection: about 2.2%. Unless noted, calls come from the whole dose curve; as a rule, active = well fitted curve in the direction sought with a large enough effect; inconclusive = small, poorly fitted or top-dose-only effect, or another doubt; inactive = no such curve, though single readings can be large; an effect the other way counts as inactive or inconclusive. Potency is the fitted concentration of half-maximal effect.
SMILES,Pin1 inhibitor,Nrf2 ARE act,A549 tox,Nrf2 inh
COc1cccc(C(=O)N/N=C/C(Br)=C/c2ccccc2)c1,14.9%,?,-2.4%,11.9%
COc1ccc(CNc2nc(Cl)nc3nc[nH]c23)cc1,?,·,2.0%,-12.3%
COc1ccc(C2Nc3ccccc3C(=O)N2Cc2ccccc2)cc1COc1cccc(Cl)c1 (stereo not drawn),18.8%,·,2.8%,-11.7%
Cc1csc2ncnc(NNC(=O)c3ccc(Cl)cc3)c12,-1.0%,-0.1%,-17.3%,20.6µM*
Cn1c(=O)c2c(nc(SCC(=O)Nc3ccccc3)n2Cc2ccccc2F)n(C)c1=O,-1.2%,-1.0%,-9.8%,6.7%
O=C(N/N=C/c1ccccn1)c1cc(-c2ccc(Br)cc2)nc2ccccc12,5.9%,0.0%,?,13µM*
COC(=O)C1=C(C)N(Cc2ccccc2)C(=S)N[C@H]1c1cccc(C(F)(F)F)c1,?,0.9%,-21.0%,18.4µM*
CC1CCCN(C(=O)c2ccc(OC3CCN(CCc4ccccc4)CC3)cc2)C1 (stereo not drawn),?,-0.1%,0.6%,16.4µM*
CCOC(=O)/C=C1\CN(Cc2cc(OC)c(OC)c(OC)c2)S(=O)(=O)c2ccccc21,2.7%,5.9%,-9.2%,?
COc1ccc(-c2onc(C)c2C)cc1S(=O)(=O)N(C)Cc1ccccc1,20.3%,0.8%,-0.1%,18.4µM*
Cc1cc(C)cc(Cn2ncc3c4sc(C)cc4n(C)c3c2=O)c1,-3.0%,·,-11.5%,4.2%
Cc1cccc(NC(=O)c2c(N)sc3c2CCC(C)C3)c1 (stereo not drawn),?,20.7%,0.3%,?
CCCN1CCN(C(=O)c2cc(COc3ccc4ncccc4c3)on2)CC1,2.5%,2.2%,-18.2%,5.17µM*
CCn1c(SCc2nc(-c3ccc(OC)c(OC)c3)no2)nnc1-c1cccs1,-0.8%,4.1%,-14.2%,20.6µM*
Cc1ccc2[nH]c(=O)c(CN(CCO)Cc3nnnn3Cc3ccccc3)cc2c1,1.2%,·,4.3%,-14.0%
Cc1ccc(Oc2nnc(-c3cccs3)c3ccccc23)cc1C,34.9%,0.7%,-7.7%,18.4µM*
CCCCC[C@H]1CN(CCCC)C(=O)[C@@H]1CC(=O)NCc1ccc(OC)cc1,-5.3%,-1.1%,-5.9%,-12.2%
O=[N+]([O-])c1ccc(N2CCN(C(=S)NCc3ccc(Cl)cc3)CC2)cc1,?,-0.3%,?,16.4µM*
O=C(CCl)NCCCCCCCCCNC(=O)CCl,6.2%,11.2µM*,?,-13.3%
COc1ccc(Cc2nn3c(-c4ccccc4Br)nnc3s2)cc1,1.6%,2.1%,-2.7%,16.4µM*
CC[n+]1ccc(/C=C2\Sc3ccccc3N2CCCS(=O)(=O)[O-])c2ccccc21,33.7%,1.9%,-8.1%,-2.6%
Oc1ccc(COc2ccccc2Cl)c2cccnc12,-1.8%,·,-4.8%,18.4µM*
Fc1ccccc1N1CCN(c2nnc(C(F)(F)F)c3nnn(Cc4ccccc4)c23)CC1,-13.3%,0.0%,10.4%,-6.2%
COc1ccccc1NCc1cccn1-c1nnc(N2CCOCC2)s1,1.3%,-0.4%,3.1%,?
COc1cccc(OCCSc2nc3ccccc3n2CC(=O)N2CCCCC2)c1,10.7%,1.1%,-14.6%,18.4µM*
SMILES,Pin1 inhibitor,Nrf2 ARE act,A549 tox,Nrf2 inh
C/C(=N\NC(=O)c1ccc(F)cc1)c1ccccn1,-1.1%,0.5%,?,?
COc1ccc(C(=O)Nc2ccccc2C(=O)N/N=C/c2ccccn2)cc1OC,3.2%,6.5%,-12.8%,9.2µM*
COc1ccc(C(=O)CC(Nc2ccc([N+](=O)[O-])cc2)c2ccc(Cl)cc2)cc1 (stereo not drawn),-2.1%,0.7%,?,6.51µM*
COc1ccc(OCC(=O)N2CCN(c3cccc(Cl)c3)CC2)cc1,-4.2%,-1.8%,-1.1%,-3.5%
COc1cc(OC)c(NC(=O)c2cc3ccccc3cc2O)cc1Cl,5.4%,23.4%,-26.7%,25.9µM*
COc1cc(/C=N/NC(=O)c2nnn(-c3nonc3N)c2C(C)C)ccc1OCc1ccc(F)cc1,1.4%,-0.2%,?,16.4µM*
Cc1ccccc1NC1=CC(=O)CC(C)(C)C1,-0.7%,-0.4%,-0.2%,·
CCOc1ccc(-c2cc3c(=O)n(CC(=O)NCc4ccccc4)ccn3n2)cc1,0.4%,0.4%,0.0%,·
